Experiment [1] in a line: growth inhibition of DIPG glioma cells, dose response, cell-based, SU-DIPG-XVII, MIPE5.0, CellTiter-Glo, qHTS (AID 1347060; cut-off not given, nearly all actives have AC50 up to about 26 µM;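 on AC50: cells exposed to compound for 48 hours before viability readout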). To be noted: SU-DIPG-XVII viability, CellTiter-Glo ATP luminescence. Background: Cellular ATP, detected with luciferase, serves as a proxy for viable cell number.
A short description of experiment [2]: viability loss in pontine glioma line – cell-based, SU-DIPG-XXV, MIPE5.0, CellTiter-Glo, qHTS, dose response (AID 1347065; cut-off not given, nearly all actives have AC50 up to about 26 µM;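 further: cells exposed to compound for 48 hours before ATP readout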). As to conditions: CellTiter-Glo ATP luminescence.
A short description of experiment [3]: JHH-DIPG-1 glioma cell viability, MIPE5.0 library, CellTiter-Glo luminescence, qHTS (AID 1347067; cut-off not given, nearly all actives have AC50 up to about 26 µM;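 further: cells exposed to compound for 48 hours before readout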). To be noted: JHH-DIPG-1 glioma viability, CellTiter-Glo ATP luminescence.
Experiment [4] can be described thus: SU-DIPG-XXV glioma cell viability, MIPE5.0 library, qHTS (AID 1347068; cut-off not given, nearly all actives have IC50 up to about 30 µM;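 on IC50: cells exposed to compound for 48 hours before viability readout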). (Quantitative high-throughput screening tests each substance at several concentrations.)
The nature of experiment [5]: SU-DIPG-VI glioma cell viability, MIPE4.0 library, CellTiter-Glo luminescence, qHTS (AID 1347066; cut-off not given, nearly all actives have AC50 up to about 30 µM;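 further: cells exposed to compound for 48 hours before readout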). As to conditions: CellTiter-Glo ATP luminescence.
Experiment [6] in a line: modifiers of HSF1 nuclear foci, imaging, Selleck Cancer Library (AID 1347162; in the data active means plate-normalised HSF1 focus index below about 0.46). To be noted: human cells, at 10 µM; SSMD: measured here: HSF1 foci SSMD mean; cell count: measured here: cell number; plate-normalised HSF1 focus index: stronger effect = lower value.
Experiment [7] can be described thus: ovarian cancer cell viability with rucaparib, profiling panel, oncology-focused library, rucaparib conditional (AID 1508598). As to conditions: patient-derived ovarian cancer cells, CellTiter-Glo viability, 144 h, stronger effect = lower value.

Inconclusive results are not listed. Calls of active or inactive are those of the source.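 How the source made its calls, unless noted: active means normalized viability below 100% at a tested concentration; inactive means the rest.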

`O=C(O)c1cnn(-c2nc3cc(OC(F)(F)F)c(Cl)cc3[nH]2)c1`: the result in experiment [1], in experiment [2], in experiment [3] and in experiment [4] was inactive.

As a reminder, the AC50 is the midpoint of the concentration-response curve, whichever way the signal moves. With `CCC[C@H](N[C@H]1CCc2cc(F)cc(F)c2C1)C(=O)Nc1cn(C(C)(C)CNCC(C)(C)C)cn1`, the AC50 in experiment [1] is 33.2 µM (active); in experiment [2], 18.6 µM (active); in experiment [3] it was 23.5 µM (active).

`Cc1cnc(NC(=O)c2cc(Oc3cnc(C(=O)N(C)C)nc3)c3cc(C)oc3c2)cn1`: the result in experiment [1], in experiment [2], in experiment [3] and in experiment [4] was inactive.

In the case of `Cc1nnc(C[C@@H]2C=C(c3ccc(Cl)cc3)c3ccccc3-n3c(C)nnc32)o1`, the concentration at half-maximal activity (AC50) in experiment [1] is 26.3 µM (active); in experiment [2], 14.8 µM (active); in experiment [3], 18.6 µM (active).

With `O=C(Nc1nnc(-c2ccco2)o1)c1cc(-c2ccccc2)nc2ccccc12`, the half-maximal activity concentration (AC50) in experiment [1] is 26.3 µM (active); in experiment [2], 20.9 µM (active); in experiment [5], 14.8 µM (active). The compound was classed as inactive in experiment [4].

One may read the viability as a read-out of living cells in per cent, often relative to untreated cells. For `C[C@@H](Oc1cc(-n2cnc3ccc(CN4CCN(C)CC4)cc32)sc1C(N)=O)c1ccccc1C(F)(F)F`, the AC50 was 0.0525 µM (active) in experiment [1], 0.0372 µM (active) in experiment [2] and 18.7 µM (active) in experiment [5]. In experiment [6], the SSMD was 1.17. The same compound displayed a cell count in experiment [6] of 6420. In experiment [6], the plate-normalised HSF1 focus index was 1.06 (inactive). For the same compound, the viability in experiment [7] (at 0.000305 µM, OCI-C5x cells, with rucaparib 10 µM, 100% = cells with rucaparib alone) is 99.2% (active); in experiment [7] (at 0.000305 µM, OCI-C5x cells, without rucaparib), 88.3% (active); in experiment [7] (at 0.000305 µM, OCI-P5x cells, with rucaparib 20 µM, 100% = cells with rucaparib alone) it was 87% (active); in experiment [7] (at 0.000305 µM, OCI-P5x cells, without rucaparib), 33.3% (active); in experiment [7] (at 0.00122 µM, OCI-C5x cells, with rucaparib 10 µM, 100% = cells with rucaparib alone), 92.1% (active); in experiment [7] (at 0.00122 µM, OCI-C5x cells, without rucaparib), 72.7% (active). For the same compound, the viability was 73.8% (active) in experiment [7] (at 0.00122 µM, OCI-P5x cells, with rucaparib 20 µM, 100% = cells with rucaparib alone); 22% (active) in experiment [7] (at 0.00122 µM, OCI-P5x cells, without rucaparib); 76.5% (active) in experiment [7] (at 0.00488 µM, OCI-C5x cells, with rucaparib 10 µM, 100% = cells with rucaparib alone); 44% (active) in experiment [7] (at 0.00488 µM, OCI-C5x cells, without rucaparib); 73.2% (active) in experiment [7] (at 0.00488 µM, OCI-P5x cells, with rucaparib 20 µM, 100% = cells with rucaparib alone); 18% (active) in experiment [7] (at 0.00488 µM, OCI-P5x cells, without rucaparib). The viability in experiment [7] (at 0.0195 µM, OCI-C5x cells, with rucaparib 10 µM, 100% = cells with rucaparib alone) was 46.7% (active); in experiment [7] (at 0.0195 µM, OCI-C5x cells, without rucaparib), 33.6% (active); in experiment [7] (at 0.0195 µM, OCI-P5x cells, with rucaparib 20 µM, 100% = cells with rucaparib alone), 62.1% (active); in experiment [7] (at 0.0195 µM, OCI-P5x cells, without rucaparib), 13.6% (active); in experiment [7] (at 0.0781 µM, OCI-C5x cells, with rucaparib 10 µM, 100% = cells with rucaparib alone) it was 41.7% (active); in experiment [7] (at 0.0781 µM, OCI-C5x cells, without rucaparib) it was 30.9% (active). For the same compound, the viability in experiment [7] (at 0.0781 µM, OCI-P5x cells, with rucaparib 20 µM, 100% = cells with rucaparib alone) is 62.6% (active); in experiment [7] (at 0.0781 µM, OCI-P5x cells, without rucaparib), 15.3% (active); in experiment [7] (at 0.313 µM, OCI-C5x cells, with rucaparib 10 µM, 100% = cells with rucaparib alone) it was 34.4% (active); in experiment [7] (at 0.313 µM, OCI-C5x cells, without rucaparib), 22.2% (active); in experiment [7] (at 0.313 µM, OCI-P5x cells, with rucaparib 20 µM, 100% = cells with rucaparib alone), 70.6% (active); in experiment [7] (at 0.313 µM, OCI-P5x cells, without rucaparib) it was 13.4% (active). Besides, the viability in experiment [7] (at 1.25 µM, OCI-C5x cells, with rucaparib 10 µM, 100% = cells with rucaparib alone) is 38.1% (active); in experiment [7] (at 1.25 µM, OCI-C5x cells, without rucaparib), 28.8% (active); in experiment [7] (at 1.25 µM, OCI-P5x cells, with rucaparib 20 µM, 100% = cells with rucaparib alone), 62.3% (active); in experiment [7] (at 1.25 µM, OCI-P5x cells, without rucaparib), 15.1% (active); in experiment [7] (at 5 µM, OCI-C5x cells, with rucaparib 10 µM, 100% = cells with rucaparib alone) it was 51.4% (active); in experiment [7] (at 5 µM, OCI-C5x cells, without rucaparib) it was 3.97% (active). Moreover, the viability was 0.676% (active) in experiment [7] (at 5 µM, OCI-P5x cells, with rucaparib 20 µM, 100% = cells with rucaparib alone) and 11.4% (active) in experiment [7] (at 5 µM, OCI-P5x cells, without rucaparib).

The term IC50 denotes the midpoint of a concentration-inhibition curve. For `CCOc1cc(C(=O)N2CCC(N3CCN(C)CC3)CC2)ccc1Nc1ncc2c(n1)N(C1CCCC1)c1ccccc1C(=O)N2C`, the figures for the AC50 in experiment [1], in experiment [2] and in experiment [3] were 23.5 µM (active), 20.9 µM (active) and 26.3 µM (active), respectively. The IC50 in experiment [4] is 20.9 µM (active).

For `COc1cc(N2CCN(C)CC2)ccc1Nc1ncc2c(n1)N(C)c1ccccc1C(=O)N2C`, the figures for the AC50 in experiment [1], in experiment [2] and in experiment [3] were 18.6 µM (active), 18.6 µM (active) and 14.8 µM (active), respectively.

In the case of `Oc1ccc([C@@H]2Oc3ccc(O)cc3[C@@H]3CCC[C@@H]32)cc1`, the figures for the half-maximal activity concentration (AC50) in experiment [1] and in experiment [2] were 13.2 µM (active) and 11.8 µM (active), respectively. In experiment [5], the outcome was inactive.

The record behind these values is PubChem BioAssay.
